According to PubChem BioAssay AID1479146 (National Center for Advancing Translational Sciences (NCATS), 2020):
Records with an inconclusive call do not appear. Entries that show only a call come without a potency. Calls of active or inactive are those of the source. Calls follow the shape of the full dose curve.

Assay: Confirmatory qHTS for Huh7 cytotoxicity: counterscreen for inhibitors of MERS-S pseudo-typed particle cell entry
Settings: viability; series mostly up to 57.1 µM

Compound | Potency | activity change, negative = cytotoxicity
Cc1c(N)nc(C(CC(N)=O)NCC(N)C(N)=O)nc1C(=O)NC(C(=O)NC(C)C(O)C(C)C(=O)NC(C(=O)NCCc1nc(-c2nc(C(=O)NCCCN[C@@H](C)c3ccccc3)cs2)cs1)C(C)O)C(O[C@@H]1O[C@@H](CO)[C@@H](O)[C@H](O)[C@@H]1O[C@H]1O[C@H](CO)[C@@H](O)[C@H](OC(N)=O)[C@@H]1O)c1cnc[nH]1 (some centres not stated) | inactive | 
COc1cc2nccc(Oc3ccc(NC(=O)NC4CC4)c(Cl)c3)c2cc1C(N)=O | inactive | 
CC[C@H](C)C(=O)O[C@H]1C[C@@H](C)C=C2C=C[C@H](C)[C@H](CC[C@@H]3C[C@@H](O)CC(=O)O3)[C@H]21 | inactive | 
COc1cc([C@@H]2c3cc4c(cc3C(O[C@@H]3O[C@@H]5CO[C@@H](c6cccs6)OC5[C@H](O)[C@H]3O)C3COC(=O)[C@@H]32)OCO4)cc(OC)c1O (some centres not stated) | 5.41 µM (active) | 
CCn1cc(C(=O)O)c(=O)c2cc(F)c(N3CCNC(C)C3)c(F)c21 (configuration not stated) | inactive | 
COc1cccc2c1C(=O)c1c(O)c3c(c(O)c1C2=O)C[C@@](O)(C(C)=O)C[C@@H]3O[C@H]1C[C@H](N)[C@H](O)[C@H](C)O1 | 6.07 µM (active) | 
CC(C)C(=O)Oc1ccc(CO)cc1[C@H](CCN(C(C)C)C(C)C)c1ccccc1 | inactive | 
CCC(C)(C)C(=O)O[C@H]1C[C@@H](C)C=C2C=C[C@H](C)[C@H](CC[C@@H]3C[C@@H](O)CC(=O)O3)[C@H]21 | inactive | 
Cc1cc(-n2c(=O)[nH]c(=O)n(C)c2=O)ccc1Oc1ccc(S(=O)(=O)C(F)(F)F)cc1 | inactive | 
Cc1cn([C@H]2C[C@H](N=[N+]=[N-])[C@@H](CO)O2)c(=O)[nH]c1=O | inactive | 
CCCCc1oc2ccccc2c1C(=O)c1cc(I)c(OCCN(CC)CC)c(I)c1 | inactive | 
COc1cccc2c1C(=O)c1c(O)c3c(c(O)c1C2=O)C[C@@](O)(C(=O)CO)C[C@@H]3O[C@H]1C[C@H](N)[C@@H](O)[C@H](C)O1 | 2.15 µM (active) | 
C/C=C(/C)C(=O)O[C@H]1C(C)=CC23C(=O)C(C=C(CO)[C@@H](O)[C@]12O)[C@H]1[C@@H](C[C@H]3C)C1(C)C (some centres not stated) | inactive | 
C=CC(=O)Nc1cc(Nc2nccc(-c3cn(C)c4ccccc34)n2)c(OC)cc1N(C)CCN(C)C | 10.8 µM (active) | 
CCCCCCOC(=O)NC(=N)c1ccc(NCc2nc3cc(C(=O)N(CCC(=O)OCC)c4ccccn4)ccc3n2C)cc1 | inactive | 
CCc1c2c(nc3ccc(OC(=O)N4CCC(N5CCCCC5)CC4)cc13)-c1cc3c(c(=O)n1C2)COC(=O)[C@]3(O)CC | inactive | 
CC(=O)OCC1=C(C(=O)O)N2C(=O)[C@@H](NC(=O)Cc3cccs3)[C@H]2SC1 | inactive | 
CCCN1C[C@H](C)[C@@H](O)[C@](C)(O)[C@@H](CC)OC(=O)[C@H](C)[C@@H](O[C@H]2C[C@@](C)(OC)[C@@H](O)[C@H](C)O2)C(C)[C@@H](O[C@@H]2O[C@H](C)C[C@H](N(C)C)[C@H]2O)[C@](C)(O)C[C@H]1C (some centres not stated) | inactive | 
CC(C)OC(=O)OCOP(=O)(CO[C@H](C)Cn1cnc2c(N)ncnc21)OCOC(=O)OC(C)C | inactive | 
COc1cc(N)c(Cl)cc1C(=O)NC1CCN(CCCOc2ccc(F)cc2)CC1OC (configuration not stated) | inactive | 
CC(CN(C)C)CN1c2ccccc2CCc2ccccc21 (configuration not stated) | inactive | 
N/C(=N\N=C\c1ccc(Cl)cc1)N/N=C/c1ccc(Cl)cc1 | inactive | 
CCOc1cc2ncc(C#N)c(Nc3ccc(OCc4ccccn4)c(Cl)c3)c2cc1NC(=O)/C=C/CN(C)C |  | -7.24% [at 11.2 µM] (inactive)
CN1CCC(=C2c3ccccc3C=Cc3ccccc32)CC1 | inactive | 
CN(C)CCC=C1c2ccccc2C(C)(C)c2ccccc21 | inactive | 
O=c1c(C2CC(c3ccc(-c4ccc(Br)cc4)cc3)Cc3ccccc32)c(O)sc2ccccc12 (configuration not stated) | inactive | 
CN1CCC(=C2c3ccccc3CCc3sccc32)CC1 | inactive | 
